The text below walks through data of ChEMBL document CHEMBL1961873, “Compounds: GSK PKIS; Assays: Nanosyn kinase panel” (2012).

The term inhibition denotes the change of the read-out against control, counted positive when it falls.

For assay [1], the target named is T1, Serine/threonine-protein kinase D2 (Homo sapiens) (UniProt Q9BZL6).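 Also: mean value of PRKD2 inhibition, from the GSK PKIS screening panel.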
T1 sequence (whole entry): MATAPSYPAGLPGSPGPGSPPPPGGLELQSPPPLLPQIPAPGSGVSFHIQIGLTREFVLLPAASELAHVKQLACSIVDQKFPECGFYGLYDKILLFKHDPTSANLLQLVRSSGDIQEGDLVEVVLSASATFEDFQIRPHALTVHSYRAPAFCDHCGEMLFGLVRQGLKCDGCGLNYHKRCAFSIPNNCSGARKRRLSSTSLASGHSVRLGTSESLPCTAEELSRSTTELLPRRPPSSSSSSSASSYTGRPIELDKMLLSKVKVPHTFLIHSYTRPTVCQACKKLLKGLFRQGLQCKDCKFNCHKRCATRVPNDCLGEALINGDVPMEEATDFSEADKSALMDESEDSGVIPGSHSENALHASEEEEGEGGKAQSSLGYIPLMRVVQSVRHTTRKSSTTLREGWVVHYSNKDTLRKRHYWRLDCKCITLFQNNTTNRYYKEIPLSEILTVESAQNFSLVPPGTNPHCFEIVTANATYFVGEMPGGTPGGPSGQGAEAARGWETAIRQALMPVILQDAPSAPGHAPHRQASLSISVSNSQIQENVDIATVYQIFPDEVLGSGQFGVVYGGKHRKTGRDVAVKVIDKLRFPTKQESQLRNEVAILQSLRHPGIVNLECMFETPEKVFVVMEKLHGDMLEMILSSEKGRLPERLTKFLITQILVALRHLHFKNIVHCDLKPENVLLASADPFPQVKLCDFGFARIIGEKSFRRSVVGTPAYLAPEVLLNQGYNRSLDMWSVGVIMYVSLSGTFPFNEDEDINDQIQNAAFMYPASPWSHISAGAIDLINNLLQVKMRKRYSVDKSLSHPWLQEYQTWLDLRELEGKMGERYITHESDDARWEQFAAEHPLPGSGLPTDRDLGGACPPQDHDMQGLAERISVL
To be noted: at 1 µM.

The target in assay [2] is T2, Serine/threonine-protein kinase D3 (Homo sapiens) (UniProt O94806).
T2 sequence (whole entry): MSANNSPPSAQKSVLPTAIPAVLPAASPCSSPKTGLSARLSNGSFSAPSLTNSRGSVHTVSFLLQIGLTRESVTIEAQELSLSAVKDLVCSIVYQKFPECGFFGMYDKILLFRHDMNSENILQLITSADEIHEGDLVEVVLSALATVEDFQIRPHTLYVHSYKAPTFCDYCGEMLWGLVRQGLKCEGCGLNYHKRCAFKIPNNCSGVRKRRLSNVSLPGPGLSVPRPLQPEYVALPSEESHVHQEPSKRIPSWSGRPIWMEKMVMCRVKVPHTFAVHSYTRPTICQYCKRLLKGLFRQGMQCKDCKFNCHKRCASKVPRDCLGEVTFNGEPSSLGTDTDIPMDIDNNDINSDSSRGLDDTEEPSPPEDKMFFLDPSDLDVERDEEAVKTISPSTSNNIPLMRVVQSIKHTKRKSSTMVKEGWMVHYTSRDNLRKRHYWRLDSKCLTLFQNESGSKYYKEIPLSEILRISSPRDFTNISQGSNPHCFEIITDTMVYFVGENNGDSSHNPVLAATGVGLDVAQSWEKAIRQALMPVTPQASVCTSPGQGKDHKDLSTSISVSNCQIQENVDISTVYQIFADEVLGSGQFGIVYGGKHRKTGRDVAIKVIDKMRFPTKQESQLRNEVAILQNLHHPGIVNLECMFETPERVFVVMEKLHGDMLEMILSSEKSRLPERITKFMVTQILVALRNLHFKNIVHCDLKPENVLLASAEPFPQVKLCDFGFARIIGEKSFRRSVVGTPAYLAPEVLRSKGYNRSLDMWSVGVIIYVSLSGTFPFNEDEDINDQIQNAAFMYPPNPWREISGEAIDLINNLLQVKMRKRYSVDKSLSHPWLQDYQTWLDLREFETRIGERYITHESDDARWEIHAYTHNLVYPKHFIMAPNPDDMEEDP
To be noted: at 0.1 µM.

In assay [3] the target is T2, Serine/threonine-protein kinase D3 (Homo sapiens). To be noted: at 1 µM.
The target of assay [4] is T3, cGMP-dependent protein kinase 1 (Homo sapiens) (UniProt Q13976).
T3 sequence (whole entry): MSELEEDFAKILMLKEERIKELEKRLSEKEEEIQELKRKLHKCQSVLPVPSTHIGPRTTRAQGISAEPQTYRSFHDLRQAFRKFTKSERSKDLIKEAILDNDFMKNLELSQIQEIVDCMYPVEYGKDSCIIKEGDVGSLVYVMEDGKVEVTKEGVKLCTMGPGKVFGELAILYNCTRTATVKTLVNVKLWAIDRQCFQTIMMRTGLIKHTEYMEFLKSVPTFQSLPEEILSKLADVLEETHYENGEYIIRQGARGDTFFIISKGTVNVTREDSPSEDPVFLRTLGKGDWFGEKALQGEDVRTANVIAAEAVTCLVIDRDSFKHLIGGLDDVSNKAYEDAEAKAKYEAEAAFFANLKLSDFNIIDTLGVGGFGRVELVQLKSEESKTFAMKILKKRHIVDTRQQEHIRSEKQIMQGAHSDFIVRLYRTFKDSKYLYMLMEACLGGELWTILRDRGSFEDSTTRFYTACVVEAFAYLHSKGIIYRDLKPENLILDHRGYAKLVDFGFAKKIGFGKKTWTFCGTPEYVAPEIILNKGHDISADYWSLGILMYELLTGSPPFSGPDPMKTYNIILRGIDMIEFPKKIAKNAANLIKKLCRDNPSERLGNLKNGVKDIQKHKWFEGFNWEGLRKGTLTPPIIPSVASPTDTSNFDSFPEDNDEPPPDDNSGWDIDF
Particulars: at 0.1 µM.

Assay [5] addresses T3, cGMP-dependent protein kinase 1 (Homo sapiens). Particulars: at 1 µM.
Assay [6] concerns the target T4, cGMP-dependent protein kinase 2 (Homo sapiens) (UniProt Q13237).
T4 sequence (whole entry): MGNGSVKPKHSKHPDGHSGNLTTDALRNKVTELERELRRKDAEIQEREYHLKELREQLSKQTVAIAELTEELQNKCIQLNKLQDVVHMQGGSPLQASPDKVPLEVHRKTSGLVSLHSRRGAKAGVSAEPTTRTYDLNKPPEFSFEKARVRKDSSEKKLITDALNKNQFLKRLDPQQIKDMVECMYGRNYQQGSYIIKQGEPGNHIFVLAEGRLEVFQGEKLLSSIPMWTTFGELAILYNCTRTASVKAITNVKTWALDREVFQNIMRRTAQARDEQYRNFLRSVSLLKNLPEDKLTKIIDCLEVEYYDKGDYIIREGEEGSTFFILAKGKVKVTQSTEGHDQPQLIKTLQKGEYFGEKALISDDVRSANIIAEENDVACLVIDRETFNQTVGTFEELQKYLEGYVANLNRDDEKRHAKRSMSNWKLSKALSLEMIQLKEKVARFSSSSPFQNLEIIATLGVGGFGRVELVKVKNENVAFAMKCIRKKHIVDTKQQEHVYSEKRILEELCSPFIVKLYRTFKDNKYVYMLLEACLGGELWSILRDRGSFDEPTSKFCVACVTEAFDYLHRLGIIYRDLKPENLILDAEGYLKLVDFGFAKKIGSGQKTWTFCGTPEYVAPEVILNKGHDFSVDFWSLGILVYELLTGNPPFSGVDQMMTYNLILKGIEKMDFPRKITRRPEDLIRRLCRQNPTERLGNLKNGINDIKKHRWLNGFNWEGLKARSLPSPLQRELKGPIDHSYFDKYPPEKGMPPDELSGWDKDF
Particulars: at 0.1 µM.

Assay [7] concerns the target T4, cGMP-dependent protein kinase 2 (Homo sapiens). Particulars: at 1 µM.
Assay [8] addresses T5, cAMP-dependent protein kinase catalytic subunit PRKX (Homo sapiens) (UniProt P51817).
T5 sequence (whole entry): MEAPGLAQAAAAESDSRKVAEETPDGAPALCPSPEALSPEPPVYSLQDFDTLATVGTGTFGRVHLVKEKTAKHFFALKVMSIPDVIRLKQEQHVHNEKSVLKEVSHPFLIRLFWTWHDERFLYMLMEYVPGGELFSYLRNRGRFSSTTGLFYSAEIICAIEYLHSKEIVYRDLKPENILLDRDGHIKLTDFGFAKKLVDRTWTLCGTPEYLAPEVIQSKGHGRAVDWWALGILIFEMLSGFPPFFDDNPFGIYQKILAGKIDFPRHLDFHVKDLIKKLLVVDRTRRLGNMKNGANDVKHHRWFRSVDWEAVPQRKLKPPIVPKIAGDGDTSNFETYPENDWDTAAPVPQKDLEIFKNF
To be noted: at 0.1 µM.

In assay [9] the target is T5, cAMP-dependent protein kinase catalytic subunit PRKX (Homo sapiens). To be noted: at 1 µM.
The target in assay [10] is Rho-associated protein kinase 2 (Homo sapiens) (UniProt O75116). Particulars: at 0.1 µM.
Sequence of Rho-associated protein kinase 2 (Homo sapiens) (O75116 whole entry, looked up): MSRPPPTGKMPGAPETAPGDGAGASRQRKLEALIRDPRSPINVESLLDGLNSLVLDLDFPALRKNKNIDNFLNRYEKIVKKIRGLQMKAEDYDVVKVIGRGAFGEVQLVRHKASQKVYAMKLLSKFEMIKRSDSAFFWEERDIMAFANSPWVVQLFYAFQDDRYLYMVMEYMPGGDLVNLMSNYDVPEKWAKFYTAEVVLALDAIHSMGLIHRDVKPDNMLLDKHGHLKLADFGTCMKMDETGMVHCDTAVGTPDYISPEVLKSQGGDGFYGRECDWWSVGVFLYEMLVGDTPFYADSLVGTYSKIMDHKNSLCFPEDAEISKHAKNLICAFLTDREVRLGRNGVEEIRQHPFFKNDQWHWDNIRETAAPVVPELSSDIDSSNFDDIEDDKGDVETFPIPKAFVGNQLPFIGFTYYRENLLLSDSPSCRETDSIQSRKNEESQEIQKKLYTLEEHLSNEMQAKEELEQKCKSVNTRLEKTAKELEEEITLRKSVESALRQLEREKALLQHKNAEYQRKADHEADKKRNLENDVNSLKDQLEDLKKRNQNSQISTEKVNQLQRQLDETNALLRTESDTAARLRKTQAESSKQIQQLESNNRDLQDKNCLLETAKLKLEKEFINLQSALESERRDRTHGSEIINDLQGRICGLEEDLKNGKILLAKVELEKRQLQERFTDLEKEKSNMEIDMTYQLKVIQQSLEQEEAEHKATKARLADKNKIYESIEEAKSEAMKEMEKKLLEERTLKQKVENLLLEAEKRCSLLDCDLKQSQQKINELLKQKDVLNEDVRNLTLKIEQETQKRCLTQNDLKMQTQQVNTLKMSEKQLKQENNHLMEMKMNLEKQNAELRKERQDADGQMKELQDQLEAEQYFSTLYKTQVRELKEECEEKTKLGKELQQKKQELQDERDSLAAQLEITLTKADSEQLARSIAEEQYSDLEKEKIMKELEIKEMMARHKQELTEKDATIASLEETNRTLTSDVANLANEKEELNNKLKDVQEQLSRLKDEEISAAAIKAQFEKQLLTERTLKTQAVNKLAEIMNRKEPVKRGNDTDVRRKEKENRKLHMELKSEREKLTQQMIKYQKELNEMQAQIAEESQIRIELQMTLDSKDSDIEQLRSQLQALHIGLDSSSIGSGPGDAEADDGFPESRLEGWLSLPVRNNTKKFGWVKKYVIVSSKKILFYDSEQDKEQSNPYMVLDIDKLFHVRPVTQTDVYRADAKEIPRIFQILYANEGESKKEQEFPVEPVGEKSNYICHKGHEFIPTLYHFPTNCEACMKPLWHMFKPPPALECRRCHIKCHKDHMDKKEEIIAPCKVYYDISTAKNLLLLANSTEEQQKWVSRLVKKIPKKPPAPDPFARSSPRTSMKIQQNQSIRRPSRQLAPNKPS
The target is the same in assay [11]. To be noted: at 1 µM.
For assay [12], the target named is Ribosomal protein S6 kinase alpha-1 (Homo sapiens) (UniProt Q15418). To be noted: at 0.1 µM.
Sequence of Ribosomal protein S6 kinase alpha-1 (Homo sapiens) (Q15418 whole entry): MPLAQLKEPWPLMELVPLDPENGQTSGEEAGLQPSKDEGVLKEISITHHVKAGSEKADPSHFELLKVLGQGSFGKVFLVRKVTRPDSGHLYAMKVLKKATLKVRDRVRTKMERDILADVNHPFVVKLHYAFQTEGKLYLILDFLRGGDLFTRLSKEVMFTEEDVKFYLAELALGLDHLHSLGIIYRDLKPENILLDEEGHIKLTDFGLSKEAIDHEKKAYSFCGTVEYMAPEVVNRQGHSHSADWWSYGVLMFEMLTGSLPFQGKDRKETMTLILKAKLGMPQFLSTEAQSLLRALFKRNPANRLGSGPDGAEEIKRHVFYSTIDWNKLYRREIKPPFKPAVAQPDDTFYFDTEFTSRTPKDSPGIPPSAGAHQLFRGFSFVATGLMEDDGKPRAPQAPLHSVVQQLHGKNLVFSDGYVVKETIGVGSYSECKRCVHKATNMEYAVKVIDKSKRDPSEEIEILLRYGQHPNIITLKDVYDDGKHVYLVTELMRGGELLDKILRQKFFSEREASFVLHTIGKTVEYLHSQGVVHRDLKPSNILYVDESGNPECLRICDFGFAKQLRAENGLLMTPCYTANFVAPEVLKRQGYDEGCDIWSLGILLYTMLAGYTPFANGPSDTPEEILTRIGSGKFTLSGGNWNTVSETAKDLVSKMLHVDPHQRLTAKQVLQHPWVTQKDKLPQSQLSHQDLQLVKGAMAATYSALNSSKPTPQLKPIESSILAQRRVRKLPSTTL
Assay [13] shares this target. To be noted: at 1 µM.
Assay [14] addresses Ribosomal protein S6 kinase alpha-3 (Homo sapiens) (UniProt P51812). To be noted: at 0.1 µM.
For assay [15] the target is unchanged. To be noted: at 1 µM.
Assay [16] concerns the target Ribosomal protein S6 kinase alpha-2 (Homo sapiens) (UniProt Q15349). To be noted: at 0.1 µM.
For assay [17] the target is unchanged. Particulars: at 1 µM.
In assay [18] the target is Ribosomal protein S6 kinase alpha-6 (Homo sapiens) (UniProt Q9UK32). Particulars: at 0.1 µM.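 Also: reported value is the mean inhibition of RSK4, from the GSK PKIS kinase inhibitor screen.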
Sequence of Ribosomal protein S6 kinase alpha-6 (Homo sapiens) (Q9UK32 whole entry): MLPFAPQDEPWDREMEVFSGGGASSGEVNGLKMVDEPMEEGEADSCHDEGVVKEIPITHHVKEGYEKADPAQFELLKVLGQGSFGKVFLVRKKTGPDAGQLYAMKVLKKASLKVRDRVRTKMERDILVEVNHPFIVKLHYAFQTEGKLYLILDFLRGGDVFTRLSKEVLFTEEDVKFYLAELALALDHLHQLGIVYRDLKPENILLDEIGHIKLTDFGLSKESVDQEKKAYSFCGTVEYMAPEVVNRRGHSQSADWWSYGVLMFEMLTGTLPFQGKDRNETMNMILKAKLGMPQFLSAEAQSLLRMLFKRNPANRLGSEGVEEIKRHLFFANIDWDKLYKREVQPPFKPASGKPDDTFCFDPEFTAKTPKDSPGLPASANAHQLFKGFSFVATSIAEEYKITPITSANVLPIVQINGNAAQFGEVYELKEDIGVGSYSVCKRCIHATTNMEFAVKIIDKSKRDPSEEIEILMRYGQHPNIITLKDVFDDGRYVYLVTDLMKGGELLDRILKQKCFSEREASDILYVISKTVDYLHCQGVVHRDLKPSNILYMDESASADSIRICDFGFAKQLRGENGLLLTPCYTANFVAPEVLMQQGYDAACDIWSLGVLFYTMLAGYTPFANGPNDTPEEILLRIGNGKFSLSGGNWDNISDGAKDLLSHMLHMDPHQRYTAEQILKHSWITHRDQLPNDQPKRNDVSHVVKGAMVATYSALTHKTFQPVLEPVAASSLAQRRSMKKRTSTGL
Assay [19] has as its target Rho-associated protein kinase 1 (Homo sapiens) (UniProt Q13464). To be noted: at 0.1 µM.
The target is the same in assay [20]. To be noted: at 1 µM.

Sequence of Ribosomal protein S6 kinase alpha-2 (Homo sapiens) (Q15349 whole entry): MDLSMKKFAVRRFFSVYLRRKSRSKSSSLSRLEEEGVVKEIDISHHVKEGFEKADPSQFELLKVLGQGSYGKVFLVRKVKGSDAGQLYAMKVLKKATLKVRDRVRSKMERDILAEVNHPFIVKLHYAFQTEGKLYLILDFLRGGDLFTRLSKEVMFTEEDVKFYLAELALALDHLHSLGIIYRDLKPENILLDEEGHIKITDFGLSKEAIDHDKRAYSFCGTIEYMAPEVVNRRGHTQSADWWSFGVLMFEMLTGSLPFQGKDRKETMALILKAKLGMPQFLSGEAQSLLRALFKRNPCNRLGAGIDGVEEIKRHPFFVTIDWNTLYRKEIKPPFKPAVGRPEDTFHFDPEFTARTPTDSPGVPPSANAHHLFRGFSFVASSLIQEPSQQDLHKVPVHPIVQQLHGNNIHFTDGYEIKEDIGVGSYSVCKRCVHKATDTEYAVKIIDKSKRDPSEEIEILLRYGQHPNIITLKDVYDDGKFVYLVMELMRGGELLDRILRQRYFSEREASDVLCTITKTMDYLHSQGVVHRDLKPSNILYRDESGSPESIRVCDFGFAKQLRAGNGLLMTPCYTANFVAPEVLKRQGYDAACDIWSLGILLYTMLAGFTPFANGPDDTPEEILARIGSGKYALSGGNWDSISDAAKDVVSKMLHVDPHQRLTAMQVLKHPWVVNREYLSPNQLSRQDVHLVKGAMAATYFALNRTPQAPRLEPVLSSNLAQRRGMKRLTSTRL
Sequence of Rho-associated protein kinase 1 (Homo sapiens) (Q13464 2-1354 limits assumed): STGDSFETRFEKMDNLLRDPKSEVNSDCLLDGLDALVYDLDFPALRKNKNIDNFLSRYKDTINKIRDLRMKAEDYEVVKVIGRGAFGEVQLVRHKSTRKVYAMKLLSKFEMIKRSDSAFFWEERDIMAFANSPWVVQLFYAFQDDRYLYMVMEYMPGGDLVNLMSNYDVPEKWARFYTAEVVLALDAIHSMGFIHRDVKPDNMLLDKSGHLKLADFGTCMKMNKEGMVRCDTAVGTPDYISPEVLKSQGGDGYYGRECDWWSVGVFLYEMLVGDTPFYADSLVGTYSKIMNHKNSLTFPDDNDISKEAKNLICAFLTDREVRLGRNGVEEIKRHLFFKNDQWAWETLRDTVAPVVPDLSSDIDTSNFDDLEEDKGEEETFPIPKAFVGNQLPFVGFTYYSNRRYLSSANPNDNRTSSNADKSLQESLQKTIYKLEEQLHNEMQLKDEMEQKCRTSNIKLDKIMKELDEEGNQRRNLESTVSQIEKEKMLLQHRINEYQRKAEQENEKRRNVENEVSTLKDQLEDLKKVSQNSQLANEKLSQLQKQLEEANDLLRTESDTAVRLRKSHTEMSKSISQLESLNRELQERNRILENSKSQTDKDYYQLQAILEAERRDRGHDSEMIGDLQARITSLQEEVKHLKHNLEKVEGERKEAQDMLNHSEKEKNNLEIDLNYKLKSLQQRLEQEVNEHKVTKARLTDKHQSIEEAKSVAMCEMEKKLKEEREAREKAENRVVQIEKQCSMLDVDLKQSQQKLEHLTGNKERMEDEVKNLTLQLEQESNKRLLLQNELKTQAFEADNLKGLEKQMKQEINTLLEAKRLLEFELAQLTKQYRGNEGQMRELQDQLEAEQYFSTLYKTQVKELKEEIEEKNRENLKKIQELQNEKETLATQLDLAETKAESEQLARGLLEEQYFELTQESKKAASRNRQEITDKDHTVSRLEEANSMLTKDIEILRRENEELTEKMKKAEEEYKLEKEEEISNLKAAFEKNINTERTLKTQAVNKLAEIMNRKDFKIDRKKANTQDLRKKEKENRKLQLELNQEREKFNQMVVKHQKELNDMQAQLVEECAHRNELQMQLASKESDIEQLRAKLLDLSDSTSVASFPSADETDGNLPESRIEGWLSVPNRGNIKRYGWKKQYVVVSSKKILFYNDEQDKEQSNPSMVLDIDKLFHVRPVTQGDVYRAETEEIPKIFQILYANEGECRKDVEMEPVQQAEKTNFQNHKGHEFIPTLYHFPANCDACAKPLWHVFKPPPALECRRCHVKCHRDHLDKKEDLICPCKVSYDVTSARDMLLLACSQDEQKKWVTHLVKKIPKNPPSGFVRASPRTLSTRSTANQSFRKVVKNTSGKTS

Consider `CCn1c(-c2nonc2N)nc2cnc(Oc3cccc(NC(=O)c4ccc(OCCN5CCOCC5)cc4)c3)cc21`, for which the inhibition in [1] was 4.52%; in assay [2], 2.2%; in [3], 2.69%; in assay [4], 60.5%; in assay [5], 76.6%; in assay [6], 27.3%. Also, the inhibition worked out at 66.3% in [7]; 18.6% in [8]; 63.1% in assay [9]; 90% in assay [10]; 90.5% in assay [11]; 26.1% in assay [12]. Moreover, the inhibition in [13] is 70.6%; in [14] it was 12.2%; in [15], 54.6%; in assay [16] it was 15.6%; in assay [17], 61%; in [18] it was 2.18%.

In the case of `COc1cc2ncn(-c3cc(O[C@H](C)c4ccccc4Cl)c(C(N)=O)s3)c2cc1OC`, the inhibition was 4.06% in assay [1]; 2.93% in [2]; 2.62% in [3]; 3.62% in assay [4]; 4.56% in assay [5]; 3.5% in assay [6]. Besides, the inhibition in [7] is 5.66%; in assay [8] it was 2.91%; in [19], 1.18%; in assay [20], 3.85%; in [10], 4.45%; in assay [11], 13.6%. The inhibition in [12] was 3.9%; in assay [13], 18.7%; in assay [14], 3.39%; in assay [15] it was 16.4%; in assay [16], 2.9%; in [17], 10.6%. Besides, in assay [18], the inhibition was found to be 3.57%.

On to `CCCN1CCC(Oc2cc(Nc3nc(Nc4cccc(F)c4C(N)=O)c4cc[nH]c4n3)c(OC)cc2Cl)CC1`, for which the inhibition stood at 8.74% in assay [1]; 0.21% in [2]; 17.1% in assay [3]; 1.4% in assay [4]; 3.67% in assay [5]; 0.8% in [6]. The inhibition in assay [7] worked out at 3.46%; in [8], 7.71%; in assay [9] it was 7.12%; in [19], 0.94%; in assay [20] it was 8.85%; in assay [10], 1.22%. The inhibition in assay [11] was 7.48%; in [12], 0.01%; in assay [13], 7.33%; in assay [14], 0.89%; in assay [15], 3.26%; in assay [16], -0.12%. Further, the figures for the inhibition in [17] and in assay [18] were 0.95% and 1.35%, respectively.
